Experimental data taken from PubChem BioAssay (NCATS).
Where “and” joins values, the source holds several entries; their conditions need not be identical. Equal entries are not always repeated. Inconclusive results are not listed. Calls of active or inactive are those of the source. Unless noted, the call rests on the fitted dose curve; in most records, active means well fitted curve in either direction with a large enough effect (not every such curve was filed as active); inconclusive means small, poorly fitted or top-dose-only effect, or another doubt; inactive means flat fitted curve, though single readings scatter.

Legend:
[1] = AP1 Signaling Pathway (AID 357);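 further: ME-180 reporter cells stimulated with EGF at its EC50 level; on the % scale 0 is the no-effect control and ±100 the full control effect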
Summary of the method: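 First, ME-180 AP-1-bla cells were cultured overnight at 37 °C in low-serum Opti-MEM. Next, titrated compounds with EC50 EGF were incubated 5 hours. Finally, CCF4 was added for 2.5 hours and the 460/530 nm ratio recorded.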

[2] = biological target: Cytochrome P450 1A2 (Homo sapiens) (UniProt P05177); assay: p450-cyp1a2 (AID 410; calls by dose curve; further: potency means the concentration at half of the fitted maximal effect;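 on activity change, negative = inhibition: -100% = full effect of reference inhibitor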)
Summary of the method: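 Read-out is luminescence from luciferin produced by CYP1A2 demethylation of Luciferin-ME (100uM, at Km). Detection reagent stopped the 60 min NADPH-dependent reaction; signals were normalized to 57 uM furafylline.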

[3] = Stat Signaling Pathway (AID 446);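 further: ME-180 cervical cancer cells given 40 pM IL-6 alongside compound; SIE-controlled beta-lactamase reporter measured as 460/530 nm FRET emission ratio; on the % scale 0 is the no-effect control and ±100 the full control effect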
Summary of the method: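 Normalization used AC90 stimulation (300 pM IL-6) and AC90 inhibition (125 nM pan-JAK inhibitor at 40 pM IL-6). The underlying signal is SIE-driven beta-lactamase in ME-180 cells after 5 h IL-6 exposure with compound.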

[4] = biological target: Glucocorticoid receptor (Homo sapiens) (UniProt P04150); assay: GR-EFC Redistribution (AID 451; calls by dose curve; further: potency means the concentration at half of the fitted maximal effect); settings: CHO-K1 GR-EFC translocation, beta-gal luminescence, 2 h
Summary of the method: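 Translocation of GR-ED fusion to nuclear EA restores b-gal, read by luminescence after 1 h room-temperature detection. Engineered CHO-K1 biosensor cells, 1,000/well, exposed 2 h at 37 C to titrations up to 46 uM final.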

[5] = biological target: Mitogen-activated protein kinase 10 (Mus musculus) (UniProt Q61831); assay: JNK3 AlphaScreen Assay (AID 530);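 further: kinase came from lysate of stimulated human HepG2 cells; signal reports phosphorylation of biotinylated GST-cJun 1-79 at Ser73 with 10 µM ATP; on the % scale 0 is the no-effect control and ±100 the full control effect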
Summary of the method: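 Kinase buffer: 20 mM Tris-HCl pH 7.6, 10 mM MgCl2, 1 mM DTT, 0.1 mM Na3VO4, 0.01% Tween-20; ATP 10 uM. Substrate biotin-GST-cJun(1-79), enzyme from activated HepG2 lysates. Detection by Ser73 phospho-antibody AlphaScreen.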

[6] = biological target: 3',5'-cyclic-AMP phosphodiesterase 4B (Homo sapiens) (UniProt Q07343); assay: qHTS Assay for Inhibitors of PDE-IV (AID 607; active means well fitted activation curve with a large enough effect in the main read-out, with a control signal flat, not every such curve was filed as active; further: % of control where 0% means no effect)
Summary of the method: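 HEK293 ACTOne cells with CNG channel (1000/well), endogenous PDE4; membrane potential dye, compounds up to 22.9 uM final. Fluorescence Ex 535/Em 590; RO 20-1724 (100 uM final) as reference.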

[7] = qHTS Assay for Lipid Storage Modulators (AID 1519; calls by dose curve; further: potency means the concentration at half of the fitted maximal effect); settings: Drosophila S3 cells, BODIPY lipid droplet/cell ratio, laser cytometry, cells loaded with oleic acid
Summary of the method: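 Cells seeded at 5,000 per well were treated with compounds over a concentration series and loaded with oleic acid (400 uM, as added). Lipid droplet fluorescence (488 nm excitation, 500-530 nm channel) was read by laser-scanning cytometry and normalized to 20 uM Triacsin C.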

[8] = NFAT Signaling Pathway (AID 444); settings: Jurkat NFAT-bla M1, carbachol, beta-lactamase ratio, 5 h;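 further: carbachol stimulus at about its EC50 of 1 µM final; on the % scale 0 is the no-effect control and ±100 the full control effect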
Summary of the method: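 Read-out: CCF4 FRET ratio (460 nm/530 nm) after 1 h RT dye loading, used for %activity and AC50 from titration series. Cells: Jurkat NFAT-β-lactamase/M1 line, treated with compound plus 1 uM carbachol for 5 h, 37 °C.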

[9] = biological target: Cytochrome P450 3A4 (Homo sapiens) (UniProt P08684); assay: qHTS Assay for Activators of Cytochrome P450 3A4 (AID 885; active means well fitted curve in the direction sought with a large enough effect; an effect the other way counts as inactive or inconclusive; further: nearly all actives have a fitted effect of over 65% in size)
Summary of the method: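 Human CYP3A4 dealkylates Luciferin-PPXE to luciferin, which luciferase detection converts to light. Substrate was at its KM (25uM), buffer 200mM KPO4, reaction 60 min at RT.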

[10] = biological target: Ubiquitin carboxyl-terminal hydrolase 1 (Homo sapiens) (UniProt O94782); assay: Inhibitors of USP1/UAF1: Pilot qHTS (AID 504865; active means well fitted curve in the direction sought with a large enough effect; an effect the other way counts as inactive or inconclusive;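 further: rhodamine fluorescence freed from ubiquitin-rhodamine substrate followed over time; top concentration of the series differs between compounds; on the % scale 0 is the no-effect control and ±100 the full control effect; nearly all actives have a fitted effect of over 35% in size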)
Summary of the method: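 Deubiquitinase activity followed as kinetic rhodamine fluorescence release from 150 nM Ub-Rho. 1 nM USP1/UAF1 with compound, after 15 min room-temperature preincubation, in HEPES pH 7.8 buffer containing TCEP, EDTA, BSA and Tween-20.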

[11] = biological target: Glucocorticoid receptor (Homo sapiens) (UniProt P04150); assay: GR-GFP Redistribution (AID 450;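 active means compounds whose dose series gives a full or clear partial fitted curve of increased nuclear translocation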; further: potency means the concentration at half of the fitted maximal effect); settings: U2OS GR-GFP nuclear translocation, laser cytometry, 2 h
[12] = biological target: ATP-dependent 6-phosphofructokinase (Trypanosoma brucei brucei) (UniProt O15648); assay: qHTS Assay to Find Inhibitors of T. brucei phosphofructokinase: hit validation (AID 492961; active means well fitted curve in the direction sought with a large enough effect; an effect the other way counts as inactive or inconclusive)
Summary of the method: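 ADP-Glo luminescence read-out of ADP formed by 1.25 nM PFK from 0.1 mM ATP and 0.5 mM F6P (TEA pH 8.0, 45 min, RT). Compounds titrated; activity normalized to no-enzyme and full-enzyme controls.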

[13] = biological target: Luciferin 4-monooxygenase (Photinus pyralis) (UniProt P08659); assay: Biochemical firefly luciferase enzyme assay for NPC (AID 624030; active means well fitted curve in the direction sought with a large enough effect; an effect the other way counts as inactive or inconclusive;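 further: purified P. pyralis luciferase at 10 nM with luciferin and ATP substrate; 0% = DMSO and -100% = full luciferase inhibition by PTC124 control; nearly all actives have a fitted effect of over 70% in size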)
Summary of the method: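 Direct inhibition of firefly luciferase enzyme (10 nM final, 50 mM Tris Acetate) assessed by luminescence within 5 minutes. Percent activity scaled between DMSO and PTC124 positive control, with concentration-effect curves classified by fit quality and response.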

[14] = S16 Schwann cell viability assay (CellTiter-Glo assay) (AID 624031; active means well fitted curve in the direction sought with a large enough effect; an effect the other way counts as inactive or inconclusive;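 further: native untransfected S16 rat Schwann cells; cellular ATP luminescence as a viability measure; plate controls were DMSO-treated cells for no effect and cell-free wells for full effect; nearly all actives have a fitted effect of over 70% in size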)
Summary of the method: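 Cells were seeded at 500-750 per well in phenol red-free DMEM with 10% FBS and left overnight. Compounds or DMSO were pinned in, incubation ran 24 h at 37 °C/5% CO2, then CellTiter-Glo reagent was added and luminescence measured.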

[15] = S16 Schwann cell PMP22 intronic element firefly luciferase assay (AID 624032; active means well fitted curve in the direction sought with a large enough effect; an effect the other way counts as inactive or inconclusive;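 further: plate controls were DMSO for no effect and PTC124 positive control mean for full effect; nearly all actives have a fitted effect of over 30% in size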)
Summary of the method: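 Luciferase reporter of PMP22 intronic-element expression in stably transfected S16 rat Schwann cells, read by ONE-Glo luminescence after 24 h compound exposure at 37 C. Activity scaled between DMSO (0%) and positive-control PTC124; concentration-effect curves quality-classified.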

[16] = qHTS profiling for inhibitors of Plasmodium falciparum proliferation (AID 504749; active means well fitted curve in the direction sought with a large enough effect; an effect the other way counts as inactive or inconclusive;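 further: 0% = DMSO vehicle and full inhibition = artemisinin control; nearly all actives have a fitted effect of over 60% in size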); settings: P. falciparum in erythrocytes, SYBR Green DNA, 72 h
Summary of the method: (§1)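 In a 72 h erythrocytic culture (37 C, humidified, 5% CO2) at 2.5% hematocrit and 0.3% starting parasitemia, compounds were tested; SYBR Green I in detergent lysis buffer stained parasite DNA overnight.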

3D7 = assay: as above; settings: P. falciparum in erythrocytes, SYBR Green DNA, 72 h; series mostly up to 28.7 µM
Summary of the method: as §1

CP262 = assay: as above; settings: P. falciparum in erythrocytes, SYBR Green DNA, 72 h; series mostly up to 28.7 µM
Summary of the method: as §1

ECU = assay: as above; settings: P. falciparum in erythrocytes, SYBR Green DNA, 72 h; series mostly up to 28.7 µM
Summary of the method: as §1

HB3 = assay: as above; settings: P. falciparum in erythrocytes, SYBR Green DNA, 72 h; series mostly up to 28.7 µM
Summary of the method: as §1

[17] = measured here: cell count channel max response
[18] = measured here: lipid channel max response

Chain of 3',5'-cyclic-AMP phosphodiesterase 4B (Homo sapiens) (Q07343 whole entry, looked up): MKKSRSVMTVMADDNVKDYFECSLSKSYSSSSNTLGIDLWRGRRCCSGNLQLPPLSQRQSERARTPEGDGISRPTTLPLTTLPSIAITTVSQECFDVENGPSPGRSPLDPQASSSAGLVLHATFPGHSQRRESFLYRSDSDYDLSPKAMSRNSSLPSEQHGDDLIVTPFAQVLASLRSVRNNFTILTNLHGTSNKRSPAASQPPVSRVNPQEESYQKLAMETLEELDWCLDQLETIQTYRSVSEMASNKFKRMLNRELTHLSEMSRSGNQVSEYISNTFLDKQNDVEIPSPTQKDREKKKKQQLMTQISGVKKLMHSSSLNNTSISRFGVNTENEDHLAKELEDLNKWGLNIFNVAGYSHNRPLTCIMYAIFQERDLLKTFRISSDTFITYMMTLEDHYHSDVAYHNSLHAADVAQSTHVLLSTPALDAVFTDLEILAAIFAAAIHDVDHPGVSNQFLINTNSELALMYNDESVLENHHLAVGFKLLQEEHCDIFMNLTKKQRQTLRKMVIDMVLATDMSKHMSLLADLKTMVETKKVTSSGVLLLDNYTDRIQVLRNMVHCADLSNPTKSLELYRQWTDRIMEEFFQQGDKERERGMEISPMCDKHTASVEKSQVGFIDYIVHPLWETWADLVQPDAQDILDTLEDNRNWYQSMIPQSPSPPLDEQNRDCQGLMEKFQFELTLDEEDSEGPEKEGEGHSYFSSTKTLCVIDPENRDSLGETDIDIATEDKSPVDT
Chain of Cytochrome P450 1A2 (Homo sapiens) (P05177 whole entry, looked up): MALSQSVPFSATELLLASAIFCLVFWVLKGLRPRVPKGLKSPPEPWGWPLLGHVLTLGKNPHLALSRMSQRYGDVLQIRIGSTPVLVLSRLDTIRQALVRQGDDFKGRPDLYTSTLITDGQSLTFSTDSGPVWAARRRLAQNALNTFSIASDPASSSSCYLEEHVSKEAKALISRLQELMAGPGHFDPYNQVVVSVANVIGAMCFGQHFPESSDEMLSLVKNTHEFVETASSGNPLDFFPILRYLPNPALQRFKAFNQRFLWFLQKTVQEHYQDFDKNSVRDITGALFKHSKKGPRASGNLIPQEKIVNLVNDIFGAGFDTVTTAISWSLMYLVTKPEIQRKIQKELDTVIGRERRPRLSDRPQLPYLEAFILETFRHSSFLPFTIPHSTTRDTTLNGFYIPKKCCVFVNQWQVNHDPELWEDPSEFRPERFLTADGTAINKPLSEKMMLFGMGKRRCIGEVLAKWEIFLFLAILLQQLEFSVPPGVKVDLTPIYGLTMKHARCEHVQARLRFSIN
Chain of Ubiquitin carboxyl-terminal hydrolase 1 (Homo sapiens) (O94782 whole entry, looked up): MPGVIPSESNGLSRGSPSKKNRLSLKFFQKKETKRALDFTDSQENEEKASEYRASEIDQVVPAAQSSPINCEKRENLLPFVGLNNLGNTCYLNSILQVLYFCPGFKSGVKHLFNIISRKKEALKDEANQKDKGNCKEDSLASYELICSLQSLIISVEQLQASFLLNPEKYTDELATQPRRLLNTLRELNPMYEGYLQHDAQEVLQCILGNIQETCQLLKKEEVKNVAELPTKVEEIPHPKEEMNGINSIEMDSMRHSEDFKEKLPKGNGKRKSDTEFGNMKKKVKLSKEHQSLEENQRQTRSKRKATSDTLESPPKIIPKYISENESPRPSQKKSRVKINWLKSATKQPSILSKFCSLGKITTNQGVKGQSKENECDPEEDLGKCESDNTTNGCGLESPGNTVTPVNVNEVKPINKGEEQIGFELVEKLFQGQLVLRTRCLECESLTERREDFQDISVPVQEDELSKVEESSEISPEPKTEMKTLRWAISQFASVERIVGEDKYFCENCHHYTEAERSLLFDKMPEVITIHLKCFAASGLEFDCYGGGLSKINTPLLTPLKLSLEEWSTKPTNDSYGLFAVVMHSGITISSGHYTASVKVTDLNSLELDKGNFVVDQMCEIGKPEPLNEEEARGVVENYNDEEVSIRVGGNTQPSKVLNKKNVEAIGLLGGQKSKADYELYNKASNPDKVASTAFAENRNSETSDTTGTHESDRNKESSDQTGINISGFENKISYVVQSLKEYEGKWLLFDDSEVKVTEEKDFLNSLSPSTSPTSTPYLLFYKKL
Chain of Glucocorticoid receptor (Homo sapiens) (P04150 whole entry, looked up, the tested form may be a part): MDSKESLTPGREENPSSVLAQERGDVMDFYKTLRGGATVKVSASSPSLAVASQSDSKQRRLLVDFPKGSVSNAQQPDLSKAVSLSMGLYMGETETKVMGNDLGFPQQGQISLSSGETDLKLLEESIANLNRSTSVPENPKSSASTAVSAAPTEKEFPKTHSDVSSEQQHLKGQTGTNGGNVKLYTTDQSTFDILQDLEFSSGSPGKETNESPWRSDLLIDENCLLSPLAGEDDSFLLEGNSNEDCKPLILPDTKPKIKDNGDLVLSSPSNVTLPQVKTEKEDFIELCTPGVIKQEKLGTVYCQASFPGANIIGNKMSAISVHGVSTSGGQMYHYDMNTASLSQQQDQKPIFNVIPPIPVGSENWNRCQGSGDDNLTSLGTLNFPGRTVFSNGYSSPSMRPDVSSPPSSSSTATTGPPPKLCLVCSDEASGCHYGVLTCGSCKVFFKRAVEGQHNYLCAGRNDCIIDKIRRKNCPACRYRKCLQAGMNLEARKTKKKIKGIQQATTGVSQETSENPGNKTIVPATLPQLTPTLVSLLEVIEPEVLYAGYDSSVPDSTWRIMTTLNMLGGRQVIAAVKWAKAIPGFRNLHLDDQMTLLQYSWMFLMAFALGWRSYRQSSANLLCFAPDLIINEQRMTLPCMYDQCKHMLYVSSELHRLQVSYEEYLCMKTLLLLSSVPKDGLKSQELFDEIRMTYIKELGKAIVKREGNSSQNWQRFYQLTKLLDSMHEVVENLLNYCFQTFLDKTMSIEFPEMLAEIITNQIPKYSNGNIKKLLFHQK
Chain of ATP-dependent 6-phosphofructokinase (Trypanosoma brucei brucei) (O15648 whole entry, looked up): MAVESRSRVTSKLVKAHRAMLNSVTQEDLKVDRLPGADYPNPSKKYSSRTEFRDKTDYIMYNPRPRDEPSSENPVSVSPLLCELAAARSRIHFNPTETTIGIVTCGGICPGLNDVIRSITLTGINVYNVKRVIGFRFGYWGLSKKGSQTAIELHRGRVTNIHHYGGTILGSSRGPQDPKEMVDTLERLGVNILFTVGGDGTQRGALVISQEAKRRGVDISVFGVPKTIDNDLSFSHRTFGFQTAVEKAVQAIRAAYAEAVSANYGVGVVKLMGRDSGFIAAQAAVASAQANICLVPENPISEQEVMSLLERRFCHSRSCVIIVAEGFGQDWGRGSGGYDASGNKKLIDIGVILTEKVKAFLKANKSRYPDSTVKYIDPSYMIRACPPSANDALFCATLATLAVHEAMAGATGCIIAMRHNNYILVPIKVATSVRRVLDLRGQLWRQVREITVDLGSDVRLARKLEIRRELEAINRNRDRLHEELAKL
Chain of Cytochrome P450 3A4 (Homo sapiens) (P08684 whole entry, looked up): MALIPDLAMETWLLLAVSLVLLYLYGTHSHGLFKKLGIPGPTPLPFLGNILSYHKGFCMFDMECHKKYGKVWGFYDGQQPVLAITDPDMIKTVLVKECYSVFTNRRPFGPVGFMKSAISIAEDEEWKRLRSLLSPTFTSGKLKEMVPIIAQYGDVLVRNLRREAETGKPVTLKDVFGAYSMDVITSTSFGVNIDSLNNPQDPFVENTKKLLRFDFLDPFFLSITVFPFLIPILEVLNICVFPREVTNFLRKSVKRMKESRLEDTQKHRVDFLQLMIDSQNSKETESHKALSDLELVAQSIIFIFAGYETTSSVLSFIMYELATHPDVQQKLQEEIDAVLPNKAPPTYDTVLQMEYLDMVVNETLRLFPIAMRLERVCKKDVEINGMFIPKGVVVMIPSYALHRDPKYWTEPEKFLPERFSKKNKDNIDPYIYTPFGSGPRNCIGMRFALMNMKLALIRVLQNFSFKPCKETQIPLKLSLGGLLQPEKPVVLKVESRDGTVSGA
Chain of Luciferin 4-monooxygenase (Photinus pyralis) (P08659 whole entry, looked up): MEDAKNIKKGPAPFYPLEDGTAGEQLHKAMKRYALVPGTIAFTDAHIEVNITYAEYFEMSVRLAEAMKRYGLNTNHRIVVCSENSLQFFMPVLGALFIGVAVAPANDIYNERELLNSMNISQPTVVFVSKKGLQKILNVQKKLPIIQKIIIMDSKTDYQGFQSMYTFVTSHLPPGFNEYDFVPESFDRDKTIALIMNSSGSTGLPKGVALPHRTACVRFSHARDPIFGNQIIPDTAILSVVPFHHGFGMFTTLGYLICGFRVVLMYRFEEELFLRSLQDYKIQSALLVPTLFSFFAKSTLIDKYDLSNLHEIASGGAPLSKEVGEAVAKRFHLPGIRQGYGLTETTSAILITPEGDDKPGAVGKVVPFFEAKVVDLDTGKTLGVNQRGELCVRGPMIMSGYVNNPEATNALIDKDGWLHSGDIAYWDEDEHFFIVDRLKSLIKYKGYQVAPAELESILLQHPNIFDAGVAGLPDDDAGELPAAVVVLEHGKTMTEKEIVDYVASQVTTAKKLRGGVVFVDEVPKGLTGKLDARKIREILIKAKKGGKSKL

CC(C)CN1CC2(CCN(C(=O)c3ccncc3)CC2)C1
inactive: outcome [1] | Potency [2] | outcome [3] | Potency [4] > 46 µM | outcome [5] | Potency [6] | activity change, negative = inhibition ([7]; at 57.5 µM (top of the series)) -1.63%
11.7%: max response [7, 17]
11.8%: max response [7, 18]

CN1CC[C@@]2(CCCN(C(=O)c3ccco3)C2)C1
19.3%: max response [7, 18]
10.7%: max response [7, 17]
inactive: outcome [1] | activity change, negative = inhibition ([8]; at 7.69 µM (top of the series)) -15.5% | outcome [3] | Potency [4] > 46 µM | outcome [5] | Potency [6] | Potency [9] | activity change, negative = inhibition ([7]; at 57.5 µM (top of the series)) 5.37%

COC(=O)NC(=S)Nc1ccccc1NC(=S)NC(=O)OC
10.3%: max response [7, 18]
inactive: activity change, negative = inhibition ([7]; at 57.5 µM (top of the series)) 3.23% | Potency [10]
8.02%: max response [7, 17]

COP(=S)(OC)Oc1ccc([N+](=O)[O-])cc1
active: Potency [7] 22.4 µM
-54.1%: max response [7, 18]
19.5%: max response [7, 17]
inactive: outcome [5] | Potency [9]

O=C(Nc1cccc(F)c1)N1CCC2(CC1)CCN(C(=O)Oc1ccccc1)CC2
-23.3%: max response [7, 17]
inactive: outcome [1] | Potency [2] | activity change, negative = inhibition ([8]; at 7.69 µM (top of the series)) 12% | outcome [3] | Potency [4] > 46 µM | outcome [5] | Potency [6] | activity change, negative = inhibition ([7]; at 57.5 µM (top of the series)) -7.04%
-28%: max response [7, 18]

COC1=CC(=O)O[C@@H](/C=C\c2ccccc2)C1
inactive: outcome [1] | activity change, negative = inhibition ([8]; at 17.2 µM (top of the series)) -0.425% | outcome [3] | Potency [11] > 20.6 µM | Potency [4] > 20.6 µM | outcome [5] | activity change, negative = inhibition ([7]; at 25.7 µM (top of the series)) 1.1% | Potency [10]
active: Potency [2] 3.16 µM
-0.269%: max response [7, 18]
-5.23%: max response [7, 17]

C[N+]1(C)[C@@H]2CC[C@H]1CC(OC(=O)[C@@H](CO)c1ccccc1)C2 (stereo not given in full)
-7.55%: max response [7, 17]
-13.1%: max response [7, 18]
active: activity change, negative = inhibition ([8]; at 17.2 µM (top of the series)) -48.4% | activity change, negative = inhibition ([8]; at 38 µM (top of the series)) -61.2%
inactive: outcome [1] | Potency [2] | outcome [3] | Potency [11] > 46 µM and > 20.6 µM | Potency [4] > 46 µM and > 20.6 µM | outcome [5] | Potency [6] | activity change, negative = inhibition ([7]; at 25.7 µM (top of the series)) -3.15% | Potency [12] | Potency [10] | Potency [13] | Potency [14] | Potency [15] | activity, negative = inhibition ([16]; at 12.8 µM (top of the series), parasite line A) -5.22% | activity, negative = inhibition ([16]; at 12.8 µM (top of the series), parasite line B) 11.2% | Potency (3D7) | Potency (CP262) | Potency (ECU) | Potency (HB3)

ClC1=C(Cl)C2(Cl)C3C4CC(C5OC45)C3C1(Cl)C2(Cl)Cl (stereo not given)
8.98%: max response [7, 17]
15.6%: max response [7, 18]
inactive: outcome [5] | activity change, negative = inhibition ([7]; at 57.5 µM (top of the series)) 3.37% | Potency [12] | Potency [13] | Potency [14] | Potency [15] | activity, negative = inhibition ([16]; at 28.7 µM (top of the series), parasite line A) -12.8% | activity, negative = inhibition ([16]; at 28.7 µM (top of the series), parasite line B) -9.6% | Potency (3D7) | Potency (ECU) | Potency (HB3)
